Laboratory results: PubChem BioAssay (NCATS)
Results filed as inconclusive are left out. Activity calls are given as the source filed them. Calls come from the whole dose curve; as a rule, active = well fitted inhibition curve with a large enough effect; inconclusive = small, poorly fitted or top-dose-only effect; inactive = flat fitted curve, though single readings scatter. Peptide text beside a SMILES is read from it.

Assays:
Assay in all cases: qHTS profiling for inhibitors of Plasmodium falciparum proliferation (AID 504749); note: nearly all actives have a fitted effect of over 60% in size
Conditions in all cases: P. falciparum in erythrocytes, SYBR Green DNA, 72 h; series mostly up to 28.7 µM
C2A = system: C2A
In short: (§1)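 Each compound contacts P. falciparum-infected red blood cells for 72 h at 37 C; lysis buffer (Tris, EDTA, saponin, Triton X, SYBR Green I) is added and fluorescence measured next morning; values normalized to controls.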

CP185 = system: CP185
In short: as §1

CP191 = system: CP191
In short: as §1

CP192 = system: CP192
In short: as §1

CP194 = system: CP194
In short: as §1

CP201 = system: CP201
In short: as §1

CP203 = system: CP203
In short: as §1

CP211 = system: CP211
In short: as §1

CP215 = system: CP215
In short: as §1

CP217 = system: CP217
In short: as §1

CP237 = system: CP237
In short: as §1

CP238 = system: CP238
In short: as §1

CP247 = system: CP247
In short: as §1

CP250 = system: CP250
In short: as §1

CP252 = system: CP252
In short: as §1

CP256 = system: CP256
In short: as §1

CP260 = system: CP260
In short: as §1

CP262 = system: CP262
In short: as §1

CP265 = system: CP265
In short: as §1

CP266 = system: CP266
In short: as §1

Measured: Potency
Potency is the fitted concentration of half-maximal effect.

CC(=O)N[C@@H](CC(=O)O)C(=O)N[C@@H](CCC(=O)O)C(=O)O (Ac-Asp-Glu-OH)
inactive: all assays above

C[C@@H]1CCC2[C@@H](C)[C@@H](O)O[C@@H]3O[C@@]4(C)CC[C@@H]1[C@@]23OO4 (stereo partly drawn)
active: C2A 2.2 nM | CP185 2.5 nM | CP191 3.2 nM | CP192 4.3 nM | CP194 6 nM | CP201 10.7 nM | CP203 3.4 nM | CP211 5.4 nM | CP215 4.8 nM | CP217 2.8 nM | CP237 1.6 nM | CP238 2.2 nM | CP247 3.2 nM | CP250 2.8 nM | CP252 2.5 nM | CP256 2.2 nM | CP260 1.3 nM | CP262 6 nM | CP265 0.9 nM | CP266 7.6 nM

CC[N+](C)(C)Cc1ccccc1Br
inactive: all assays above

Cc1c(C)c2c(c(C)c1O)CC[C@@](C)(CCC[C@H](C)CCC[C@H](C)CCCC(C)C)O2
inactive: all assays above

O=C1C(=O)c2ncccc2-c2cccnc21
active: C2A 3160 nM | CP185 2510 nM | CP191 3160 nM | CP192 953 nM | CP194 1350 nM | CP201 1690 nM | CP203 1690 nM | CP211 1070 nM | CP215 1350 nM | CP217 1260 nM | CP237 1000 nM | CP238 1000 nM | CP247 1580 nM | CP250 1260 nM | CP252 2510 nM | CP256 1000 nM | CP260 891 nM | CP262 6010 nM | CP265 891 nM | CP266 849 nM

CC1=C(/C=C/C(C)=C/C=C/C(C)=C/C=C/C=C(C)/C=C/C=C(C)/C=C/C2=C(C)C(=O)CCC2(C)C)C(C)(C)CCC1=O
not listed: CP256
inactive: all other assays above

CO[C@H]1C[C@@H]2CC[C@@H](C)[C@@](O)(O2)C(=O)C(=O)N2CCCC[C@H]2C(=O)O[C@H]([C@H](C)C[C@@H]2CC[C@@H](OCCO)[C@H](OC)C2)CC(=O)[C@H](C)/C=C(\C)[C@@H](O)[C@@H](OC)C(=O)[C@H](C)C[C@H](C)/C=C/C=C/C=C/1C
active: C2A 3160 nM | CP185 3160 nM | CP191 1120 nM | CP192 4780 nM | CP194 1690 nM | CP201 6010 nM | CP203 1900 nM | CP211 4260 nM | CP215 1690 nM | CP217 1000 nM | CP237 2000 nM | CP238 2820 nM | CP247 1260 nM | CP250 3160 nM | CP252 1260 nM | CP256 3550 nM | CP260 2000 nM | CP262 3010 nM | CP265 1120 nM | CP266 6010 nM

O=C(COc1ccc(Cl)cc1)OCCNC12CC3CC(CC(C3)C1)C2
not listed: CP237
inactive: all other assays above

C[C@]12CCC(=O)C=C1CC[C@@H]1[C@@H]2[C@@H](O)C[C@@]2(C)[C@H]1CC[C@]2(O)C(=O)COP(=O)(O)O
not listed: CP247
inactive: all other assays above

CN1C(=O)CN2CCc3ccccc3C2c2cc(Cl)ccc21 (stereo not drawn)
not listed: CP217 | CP237 | CP260
inactive: all other assays above

CCNC(=O)[C@@H]1CCCN1C(=O)[C@H](CCCN=C(N)N)NC(=O)[C@H](CC(C)C)NC(=O)[C@@H](Cc1c[nH]c2ccccc12)NC(=O)[C@H](Cc1ccc(O)cc1)NC(=O)[C@H](CO)NC(=O)[C@H](Cc1c[nH]c2ccccc12)NC(=O)[C@H](Cc1cnc[nH]1)NC(=O)[C@@H]1CCC(=O)N1
active: C2A 7080 nM | CP185 11200 nM | CP191 7940 nM | CP192 9530 nM | CP194 7570 nM | CP201 15100 nM | CP203 6750 nM | CP211 6750 nM | CP215 13500 nM | CP217 7080 nM | CP237 3550 nM | CP238 7080 nM | CP247 7080 nM | CP250 8910 nM | CP252 11200 nM | CP256 12600 nM | CP260 3550 nM | CP265 7940 nM | CP266 13500 nM
